DRD3 antagonist: D3 dopamine receptor (human) antagonism | P35462 | D3R cells, DiscoveRx beta-arrestin luminescence, antagonist mode; active compounds read low | max response, negative = inhibition, % | 360,000 tested, 2.5% active; in the data active = max response below about -50%; inconclusive = no clear call, values can overlap the other calls
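Cells plated overnight at 1500 cells/well, then exposed to library compounds with dopamine controls for 90 minutes at 37 degrees C. DiscoveRx reagent added for 30–60 minutes at room temperature; luminescence read, quantitative HTS format.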
TRPML1 agonist: activates the human TRPML1 channel; Q9GZU1; TRPML1-expressing cells, Ca2+ dye fluorescence, FDSS; activation, % (test concentration not listed); 410,000 tested, 0.12% active; AID 624414; in the data active = activation above about 50%; inconclusive = mostly about 30% to 49%
Target sequence (Q9GZU1 whole entry, looked up): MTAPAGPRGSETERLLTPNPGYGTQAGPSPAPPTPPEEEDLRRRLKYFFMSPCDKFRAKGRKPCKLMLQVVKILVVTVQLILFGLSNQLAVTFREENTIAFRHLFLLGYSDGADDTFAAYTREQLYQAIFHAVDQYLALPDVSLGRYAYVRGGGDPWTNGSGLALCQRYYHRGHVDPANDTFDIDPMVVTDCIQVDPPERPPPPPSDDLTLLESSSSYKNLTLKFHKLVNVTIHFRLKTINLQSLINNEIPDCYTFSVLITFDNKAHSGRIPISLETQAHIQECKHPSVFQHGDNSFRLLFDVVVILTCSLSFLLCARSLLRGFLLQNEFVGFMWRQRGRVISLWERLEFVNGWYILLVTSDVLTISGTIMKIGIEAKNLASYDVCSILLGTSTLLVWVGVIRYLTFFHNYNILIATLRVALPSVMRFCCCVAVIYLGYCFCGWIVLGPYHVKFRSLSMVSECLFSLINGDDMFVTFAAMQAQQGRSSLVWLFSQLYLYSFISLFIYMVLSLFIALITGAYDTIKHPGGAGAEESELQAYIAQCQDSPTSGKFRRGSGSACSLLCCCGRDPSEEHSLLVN
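Tet-induced TRPML1-DL cells, 1,500 per well, cultured overnight, were loaded with a no-wash Ca2+ dye for 45–90 min. Calcium fluorescence was recorded on the FDSS for 110 s after compound addition, before the EC80 agonist (4 uM 54-4) was added.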
TRPML1 blocker: human mucolipin-1 channel inhibition. Q9GZU1. TRPML1-inducible cells, Ca2+ dye fluorescence, FDSS; active compounds read low; inhibition of EC80 agonist-evoked calcium signal. activity change, negative = inhibition, % (concentration not given with the values). 390,000 tested, 0.02% active; in the data active = activity change below about -50%; inconclusive = between about -30% and that limit;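 note: stimulus is agonist 54-4 at its EC80 concentration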
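TRPML1-DL cells, Tet-induced overnight (~16 h, 37 °C) at 1,500 cells/well, were loaded with Ca8 no-wash dye plus quencher for 45-90 min at room temperature. Compounds were pinned during FDSS kinetic reading; agonist 54-4 at EC80 (4 uM final) then added.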
D3 ag: activates the human D3 dopamine receptor; P35462; D3R DiscoveRx beta-arrestin cells, luminescence, 90 min; max activation, %; 410,000 tested, 0.58% active; AID 652048; in the data active = max activation above about 30%
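Agonist mode: compounds and dopamine controls were applied to plated cells for 90 min at 37 degrees C after an overnight attachment at 1500 cells/well. Luminescent read-out followed 30 - 60 minutes at room temperature with DiscoveRx detection reagent.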
Of the large screens only hits and unclear results are named; the others gave an inactive call; ! = a repeat was not active. Sampled rows, rich in hits. Any-hit rate of the full collection: about 2.9%.

Cc1nn(Cc2n[nH]c(=S)n2Cc2ccccc2)c(C)c1Cl	DRD3 antagonist -87.3
COc1ccc(C(CC(=O)O)NC(=O)Nc2ccccc2)cc1OC (stereo not given)	none
O=[N+]([O-])c1ccc(N/N=C/c2sc(N3CCOCC3)nc2-c2ccccc2)c(S(=O)(=O)Nc2ccccc2Cl)c1	DRD3 antagonist -53
O=C1Cc2ccccc2Sc2ccccc21	none
CC(=O)Nc1ccc(NC2=C/C(=N/S(=O)(=O)c3cccs3)c3ccccc3C2=O)cc1	DRD3 antagonist -65.7
CCc1ccc2oc(C(=O)NCC(c3ccc(OC)cc3)N3CCCCC3)c(C)c2c1 (stereo not given)	DRD3 antagonist -77
CCOCCCN1C(=O)CN(C2CCCCCC2)C(=O)C1c1ccc(OC(C)C)c(OC)c1 (stereo not given)	none (no result: DRD3 antagonist)
O=S(=O)(c1ccc(Cl)cc1)c1nc(-c2cccs2)oc1SCc1ccc(F)cc1	none (no result: DRD3 antagonist)
CCCN1CCc2c(sc(NC(=O)Cc3ccc(F)cc3)c2C(N)=O)C1	DRD3 antagonist -59
CCCCCCCCCCCCN1[C@@H](CC(=O)OC)c2cc(F)cc(F)c2S1(=O)=O	D3 ag 31
c1ccc(CN2CCN(c3nc4ccccc4n4cnnc34)CC2)cc1	DRD3 antagonist -135
Cn1nnc(NC(=O)c2ccco2)n1	none
COc1ccc(OCc2cn(CC(=O)c3ccc(O)cc3)nn2)cc1	none
Cc1ccc(CCC2C3=C(CCCC3=O)OC3=C2C(=O)CCC3)cc1	DRD3 antagonist inconclusive, D3 ag 30.4
CC[C@@H](C)[C@@H]1CN([C@@H](C)CN2CCC[C@H]2CN2C(N)=NC[C@@H]2Cc2ccccc2)C(=N)N1CCc1ccc(Cl)c(Cl)c1	DRD3 antagonist -66.2
Cc1cc(Cl)ccc1NC(=O)CCC(=O)N/N=C/c1cc([N+](=O)[O-])ccc1O	DRD3 antagonist -56
Cc1ccc(CN2C(=O)C(C)Nc3ncnc(N4CCOCC4)c32)cc1 (stereo not given)	DRD3 antagonist inconclusive
O=C(NC1CC2CCCC(C1)N2C(=O)NC1CCCCC1)c1ccc(F)cc1 (stereo not given)	none
CN(C)CC/C=C1\c2ccccc2Sc2cc(F)c(Cl)cc21	DRD3 antagonist -81
CCN1CCCC1CNC(=O)C(=O)Nc1ccc(OC)cc1 (stereo not given)	none
CCOc1ccc2[nH]c(SCC(=O)OC)c([N+](=O)[O-])c2c1	DRD3 antagonist -53
O=S(=O)(NCC1(N2CCOCC2)CCCCC1)c1ccccc1Cl	none
Nc1c(N2CCCC2)c2ccccc2oc1=O	D3 ag 44
Fc1ccc(CNCc2ccccc2Cl)cc1	none
Nc1c(Br)cc(Br)c2cccnc12	none (no result: DRD3 antagonist, D3 ag)
NS(=O)(=O)c1ccc(N=Nc2c[nH]c(=O)c(O)c2)cc1	DRD3 antagonist -66
O=C(NC1CCCC1)C1c2ccccc2OCC(=O)N1Cc1ccccn1 (stereo not given)	DRD3 antagonist -58 (no result: TRPML1 blocker)
CCn1c(=O)cc(OCC(=O)NCCCN2CCC(C)CC2)c2ccccc21	DRD3 antagonist inconclusive
O=C(C1CCN(S(=O)(=O)c2cnc[nH]2)CC1)N1CCn2c1nc1ccccc12	DRD3 antagonist -118
Cc1ccc2nc(N3CCN(C)CC3)c(C#N)cc2c1	DRD3 antagonist inconclusive
Cc1ccnc2nc(NC(=O)c3ccco3)nn12	DRD3 antagonist -66
CC1CCN(C(=O)CSc2nc3ccccc3[nH]2)CC1	DRD3 antagonist -53
CCOc1[nH]c(/N=C/c2ccc(OC)cc2)c(C#N)c1C#N	none (no result: DRD3 antagonist, TRPML1 blocker, D3 ag)
CCNC(=O)/C(C#N)=C/c1c(N2CCN(c3ccccc3)CC2)nc2c(C)cccn2c1=O	DRD3 antagonist -69
CCn1c(SCC(=O)O)nc2ccccc21	none
OCCN1CCN(Cc2ccc3ccccc3c2)CC1	none
Clc1ccc(-c2nc3ncccn3c2Nc2ccc3c(c2)OCO3)cc1	none
CCc1cccc(C)c1NC(=O)Cn1ccn(-c2cccc(OC)c2)c(=O)c1=O	none (no result: DRD3 antagonist)
COc1cccc(CNC(=O)COC(=O)c2ccc(S(C)(=O)=O)c([N+](=O)[O-])c2)c1	none (no result: DRD3 antagonist, TRPML1 blocker, D3 ag)
COc1cccc(NC(=O)Nc2ccc3nc(N4CCN(C)CC4)cc(C)c3c2)c1	none (no result: DRD3 antagonist)
CCN(CC)CCCN(Cc1cc2ccc(C)c(C)c2[nH]c1=O)C(=O)NC1CCCCC1	DRD3 antagonist -56.7
CCOC(=O)c1[nH]ncc1CN1CCCC(C(=O)c2cc(Cl)ccc2OC)C1 (stereo not given)	DRD3 antagonist -102
COc1ccc(OC)c(NC(=O)C2Cc3ccccc3CN2S(=O)(=O)c2ccc(F)cc2)c1 (stereo not given)	none (no result: DRD3 antagonist)
C=CCc1cc(Cl)ccc1OCCN(C)C	DRD3 antagonist -55
Cc1cccc(C)c1-n1nnnc1C(c1ccnc2ccccc12)N1CCN(CC(=O)NC(C)C)CC1 (stereo not given)	none (no result: TRPML1 blocker)
Cc1ccc(S(=O)(=O)N2CCN(c3nc(-c4ccncc4)nc4ccccc34)CC2)cc1	none (no result: DRD3 antagonist, TRPML1 blocker, D3 ag)
Cc1ccc(C)c(N2CCN(CCCNC(=O)Cn3cccc3C(=O)c3ccccc3)CC2)c1	DRD3 antagonist -68
CCS(=O)(=O)N1CCc2cc(C(=O)NCc3ccccc3OC)ccc21	none (no result: DRD3 antagonist)
CCOc1ccccc1N(C)C(=O)Cn1cnc2onc(-c3ccc(F)cc3)c2c1=O	none (no result: DRD3 antagonist)
CC(=O)c1ccc(-c2ccc([C@H]3[C@@H]4C=CCC[C@@]4(C)C(=O)N3Cc3ccccc3)c(F)c2)cc1	D3 ag 48
O=C(O)Cn1c(O)c(C=Nc2ccccc2)sc1=S	DRD3 antagonist -63!
CCOC(=O)C1=C(C)N=c2s/c(=C\c3ccc(O)c([N+](=O)[O-])c3)c(=O)n2C1c1ccccc1OC (stereo not given)	none
COc1ccc(S(=O)(=O)NCC(c2ccco2)N2CCN(c3ccccc3F)CC2)cc1C (stereo not given)	none (no result: DRD3 antagonist)
COc1ccc(CN2C(=O)C(Cc3ccccc3)Nc3ncnc(N4CCN(c5ccccc5)CC4)c32)cc1 (stereo not given)	DRD3 antagonist -111
NC(=O)c1c(NC(=O)c2ccc([N+](=O)[O-])o2)sc2c1CCCC2	DRD3 antagonist -50
O=C(NCc1ccccc1Cl)c1ccc2c(c1)N(Cc1ccccc1)C(=O)CS2	none (no result: DRD3 antagonist)
Cc1cccc2cc(CN(Cc3ccccc3)Cc3nnnn3Cc3ccccc3)c(=O)[nH]c12	none (no result: DRD3 antagonist, TRPML1 blocker, D3 ag)
CC(Oc1ccc(Cl)cc1Cl)C(=O)NC1CCSC1=O (stereo not given)	DRD3 antagonist -75
Cc1ccc(-c2csc(NCCn3c(-c4ccncc4)nc4ccccc43)n2)cc1	D3 ag 51
O=C(O)c1ccc(Nc2nc3ccc(Cl)cc3[nH]2)cc1	DRD3 antagonist -54

Screens from PubChem.
